Assay results taken from PubChem BioAssay.
Calls of active or inactive are those of the source.

What was measured:
[1] = small molecules captured by biotinylated probe aFSTL3 – biochemical, small-molecule microarray, fluorescence 635/667, stem cell growth factor project, primary screen (AID 1064); settings: higher = more signal;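 also: measures binding of the biotinylated anti-FSTL3 antibody to printed compounds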
[2] = binders from COS7 lysate, DM2A8 probe, primary screen, torsin A project, cell lysate, small-molecule microarray, fluorescence 635/667 (AID 1065); settings: higher = more signal, COS7 lysate expressing mutant human TOR1A
[3] = small molecules captured by biotinylated probe aFGF2 – biochemical, small-molecule microarray, fluorescence 635/667, stem cell growth factor project, primary screen (AID 1067); settings: higher = more signal;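 also: measures binding of biotinylated aFGF2 protein to printed compounds on slides; z-score merges feature fluorescence and signal-to-noise across triplicate slides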
[4] = small molecules captured by biotinylated probe aFGF10 – biochemical, small-molecule microarray, fluorescence 635/667, stem cell growth factor project, primary screen (AID 1071); settings: higher = more signal;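 also: score merges 667 nm spot intensity and signal to noise from triplicate slides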
[5] = target: Neurogenic locus notch homolog protein 2 (Homo sapiens) (UniProt Q04721); assay: small molecules binding Notch2 protein – biochemical, small-molecule microarray, 635 nm fluorescence, stem cell growth factors, primary screen (AID 1073); settings: higher = more signal
[6] = target: Pro-neuregulin-1, membrane-bound isoform (Homo sapiens) (UniProt Q02297); assay: small molecules binding neuregulin-1 protein – biochemical, small-molecule microarray, fluorescence 635/667, psychiatric disease protein project, primary screen (AID 1075); settings: NRG1 binding, 635 nm fluorescence, higher = more signal;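 also: score combines 667 nm spot fluorescence with signal to noise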
[7] = test system: Neuregulin-1 EGF-like domain; assay: small molecules binding NRG1 EGF domain – biochemical, small-molecule microarray, 635 nm fluorescence, primary screen (AID 1081); settings: higher = more signal;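 also: binding of the protein to compounds printed on small-molecule microarray slides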
[8] = FRG1 expression reporter modulators in myotubes – cell-based, C2C12 myotubes, firefly/Renilla luciferase, luminescence, FRG1 inhibition for FSHD, primary screen (AID 1084); settings: FRG1 promoter luciferase, higher = more signal, called active from +8 up or from −8 down
[9] = small molecules captured by biotinylated probe aFST – biochemical, small-molecule microarray, fluorescence 635/667, stem cell growth factor project, primary screen (AID 1086); settings: higher = more signal;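 also: score merges 667 nm fluorescence with signal-to-noise of each printed compound spot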
[10] = binders of probe aHhip on microarray, primary screen, stem cell growth factor project, biochemical, small-molecule microarray, fluorescence 635/667 (AID 1087); settings: higher = more signal;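 also: score merges spot fluorescence at 667nm with spot signal to noise ratio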
[11] = test system: PRMT1 (protein arginine N-methyltransferase 1); assay: small molecules binding arginine methyltransferase PRMT1 – biochemical, small-molecule microarray, 635 nm fluorescence, primary screen (AID 1088); settings: higher = more signal;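 also: binding of Prmt1 protein to compounds spotted on small-molecule microarray slides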
[12] = growth effects on S. cerevisiae YJM789 – YJM789 clinical isolate, OD600, 24 h, basal, primary screen (AID 1089); settings: higher = more signal, called active from +8 up or from −8 down;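 also: growth of clinical yeast isolate S. cerevisiae YJM 789 seeded 1000 cells per well; test concentration not given here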
[13] = S. pombe growth modifiers, basal conditions – strain 972, OD600, 24 h, no modulator, primary screen (AID 1090);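 also: basal condition with compound alone and no growth modifier present; test concentration not given here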; settings: S. pombe 972 growth, higher = more signal, called active from +8 up or from −8 down
[14] = budding yeast growth modifiers under rapamycin – strain BY4716, OD600, 96 h, primary screen (AID 1091); also: test concentration not given here; settings: S. cerevisiae BY4716 + rapamycin, higher = more signal, called active from +8 up or from −8 down
[15] = target: Torsin-1A-interacting protein 2 (Homo sapiens) (UniProt Q8NFQ8); assay: small molecules binding lysate-expressed LULL1 – cell lysate, human LULL1 lysate, 635/667 nm fluorescence, primary screen (AID 1092); settings: small-molecule microarray, hLULL1 lysate binding, 635 nm fluorescence; higher = more signal;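 also: probe is lysate of COS7 cells overexpressing human LULL1; score merges per-feature 667 nm fluorescence with signal-to-noise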
[16] = optical density change of DRC41 E. coli – strain DRC41, OD650, 24 h, E. coli filamentation project, primary screen (AID 1093);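 also: MC1000 strain lacking acrAB efflux and sulA so SOS filamentation is blocked; test concentration not given here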; settings: E. coli DRC41 growth, higher = more signal, called active from +8 up or from −8 down
[17] = probe aLefty2 binding to arrayed compounds – biochemical, biotinylated probe, 635/667 nm fluorescence, primary screen (AID 1094); settings: small-molecule microarray, higher = more signal;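 also: score merges spot fluorescence near 667 nm with spot signal-to-noise ratio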
[18] = test system: Noggin (protein binding on small-molecule microarray); assay: small molecules binding Noggin protein – biochemical, 635/667 nm fluorescence, primary screen (AID 1095); settings: 635 nm fluorescence, higher = more signal;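 also: score merges 667 nm feature fluorescence with signal to noise over triplicate slides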
[19] = target: Neurogenic locus notch homolog protein 3 (Homo sapiens) (UniProt Q9UM47); assay: small molecules binding NOTCH3 protein – biochemical, 635/667 nm fluorescence, primary screen (AID 1096); settings: small-molecule microarray, 635 nm fluorescence, higher = more signal
[20] = probe aEGFR binding to arrayed compounds – biochemical, biotinylated probe, 635/667 nm fluorescence, primary screen (AID 1097); settings: small-molecule microarray, higher = more signal;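 also: probe is a biotinylated anti-EGFR antibody binding compounds printed on slides; score combines fluorescence near 667 nm and signal to noise of each spot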

Sequence of Torsin-1A-interacting protein 2 (Homo sapiens) (Q8NFQ8 whole entry, looked up): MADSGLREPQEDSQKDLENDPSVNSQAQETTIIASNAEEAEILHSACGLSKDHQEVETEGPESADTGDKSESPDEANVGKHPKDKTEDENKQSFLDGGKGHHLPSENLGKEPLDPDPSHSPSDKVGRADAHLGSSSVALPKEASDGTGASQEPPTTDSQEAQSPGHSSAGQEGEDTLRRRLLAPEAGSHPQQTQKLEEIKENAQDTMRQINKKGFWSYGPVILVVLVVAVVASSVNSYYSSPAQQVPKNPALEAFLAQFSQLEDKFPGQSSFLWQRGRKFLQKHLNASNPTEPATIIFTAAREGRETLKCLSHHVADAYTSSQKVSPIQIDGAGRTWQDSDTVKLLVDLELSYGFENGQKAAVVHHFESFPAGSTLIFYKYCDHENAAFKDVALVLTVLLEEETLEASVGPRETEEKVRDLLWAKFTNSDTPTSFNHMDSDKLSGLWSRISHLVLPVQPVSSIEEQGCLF
Sequence of Pro-neuregulin-1, membrane-bound isoform (Homo sapiens) (Q02297 whole entry, looked up, the tested form may be a part, canonical isoform): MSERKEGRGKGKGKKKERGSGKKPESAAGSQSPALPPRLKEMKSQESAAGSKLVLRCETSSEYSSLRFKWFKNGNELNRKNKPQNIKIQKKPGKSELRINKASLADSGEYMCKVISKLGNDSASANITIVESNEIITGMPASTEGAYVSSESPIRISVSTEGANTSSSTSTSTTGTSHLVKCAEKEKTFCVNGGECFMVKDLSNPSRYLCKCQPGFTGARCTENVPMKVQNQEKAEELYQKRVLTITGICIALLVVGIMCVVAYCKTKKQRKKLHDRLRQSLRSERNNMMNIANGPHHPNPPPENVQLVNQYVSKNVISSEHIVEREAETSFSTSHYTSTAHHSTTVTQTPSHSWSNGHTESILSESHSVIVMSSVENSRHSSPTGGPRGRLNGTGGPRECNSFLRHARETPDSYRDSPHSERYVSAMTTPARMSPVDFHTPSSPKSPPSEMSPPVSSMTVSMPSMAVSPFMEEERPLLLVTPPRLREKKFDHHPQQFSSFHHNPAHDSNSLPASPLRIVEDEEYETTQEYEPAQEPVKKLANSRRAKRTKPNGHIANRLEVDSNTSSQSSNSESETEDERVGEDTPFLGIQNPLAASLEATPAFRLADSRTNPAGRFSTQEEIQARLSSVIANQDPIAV
Sequence of Neurogenic locus notch homolog protein 3 (Homo sapiens) (Q9UM47 whole entry, looked up): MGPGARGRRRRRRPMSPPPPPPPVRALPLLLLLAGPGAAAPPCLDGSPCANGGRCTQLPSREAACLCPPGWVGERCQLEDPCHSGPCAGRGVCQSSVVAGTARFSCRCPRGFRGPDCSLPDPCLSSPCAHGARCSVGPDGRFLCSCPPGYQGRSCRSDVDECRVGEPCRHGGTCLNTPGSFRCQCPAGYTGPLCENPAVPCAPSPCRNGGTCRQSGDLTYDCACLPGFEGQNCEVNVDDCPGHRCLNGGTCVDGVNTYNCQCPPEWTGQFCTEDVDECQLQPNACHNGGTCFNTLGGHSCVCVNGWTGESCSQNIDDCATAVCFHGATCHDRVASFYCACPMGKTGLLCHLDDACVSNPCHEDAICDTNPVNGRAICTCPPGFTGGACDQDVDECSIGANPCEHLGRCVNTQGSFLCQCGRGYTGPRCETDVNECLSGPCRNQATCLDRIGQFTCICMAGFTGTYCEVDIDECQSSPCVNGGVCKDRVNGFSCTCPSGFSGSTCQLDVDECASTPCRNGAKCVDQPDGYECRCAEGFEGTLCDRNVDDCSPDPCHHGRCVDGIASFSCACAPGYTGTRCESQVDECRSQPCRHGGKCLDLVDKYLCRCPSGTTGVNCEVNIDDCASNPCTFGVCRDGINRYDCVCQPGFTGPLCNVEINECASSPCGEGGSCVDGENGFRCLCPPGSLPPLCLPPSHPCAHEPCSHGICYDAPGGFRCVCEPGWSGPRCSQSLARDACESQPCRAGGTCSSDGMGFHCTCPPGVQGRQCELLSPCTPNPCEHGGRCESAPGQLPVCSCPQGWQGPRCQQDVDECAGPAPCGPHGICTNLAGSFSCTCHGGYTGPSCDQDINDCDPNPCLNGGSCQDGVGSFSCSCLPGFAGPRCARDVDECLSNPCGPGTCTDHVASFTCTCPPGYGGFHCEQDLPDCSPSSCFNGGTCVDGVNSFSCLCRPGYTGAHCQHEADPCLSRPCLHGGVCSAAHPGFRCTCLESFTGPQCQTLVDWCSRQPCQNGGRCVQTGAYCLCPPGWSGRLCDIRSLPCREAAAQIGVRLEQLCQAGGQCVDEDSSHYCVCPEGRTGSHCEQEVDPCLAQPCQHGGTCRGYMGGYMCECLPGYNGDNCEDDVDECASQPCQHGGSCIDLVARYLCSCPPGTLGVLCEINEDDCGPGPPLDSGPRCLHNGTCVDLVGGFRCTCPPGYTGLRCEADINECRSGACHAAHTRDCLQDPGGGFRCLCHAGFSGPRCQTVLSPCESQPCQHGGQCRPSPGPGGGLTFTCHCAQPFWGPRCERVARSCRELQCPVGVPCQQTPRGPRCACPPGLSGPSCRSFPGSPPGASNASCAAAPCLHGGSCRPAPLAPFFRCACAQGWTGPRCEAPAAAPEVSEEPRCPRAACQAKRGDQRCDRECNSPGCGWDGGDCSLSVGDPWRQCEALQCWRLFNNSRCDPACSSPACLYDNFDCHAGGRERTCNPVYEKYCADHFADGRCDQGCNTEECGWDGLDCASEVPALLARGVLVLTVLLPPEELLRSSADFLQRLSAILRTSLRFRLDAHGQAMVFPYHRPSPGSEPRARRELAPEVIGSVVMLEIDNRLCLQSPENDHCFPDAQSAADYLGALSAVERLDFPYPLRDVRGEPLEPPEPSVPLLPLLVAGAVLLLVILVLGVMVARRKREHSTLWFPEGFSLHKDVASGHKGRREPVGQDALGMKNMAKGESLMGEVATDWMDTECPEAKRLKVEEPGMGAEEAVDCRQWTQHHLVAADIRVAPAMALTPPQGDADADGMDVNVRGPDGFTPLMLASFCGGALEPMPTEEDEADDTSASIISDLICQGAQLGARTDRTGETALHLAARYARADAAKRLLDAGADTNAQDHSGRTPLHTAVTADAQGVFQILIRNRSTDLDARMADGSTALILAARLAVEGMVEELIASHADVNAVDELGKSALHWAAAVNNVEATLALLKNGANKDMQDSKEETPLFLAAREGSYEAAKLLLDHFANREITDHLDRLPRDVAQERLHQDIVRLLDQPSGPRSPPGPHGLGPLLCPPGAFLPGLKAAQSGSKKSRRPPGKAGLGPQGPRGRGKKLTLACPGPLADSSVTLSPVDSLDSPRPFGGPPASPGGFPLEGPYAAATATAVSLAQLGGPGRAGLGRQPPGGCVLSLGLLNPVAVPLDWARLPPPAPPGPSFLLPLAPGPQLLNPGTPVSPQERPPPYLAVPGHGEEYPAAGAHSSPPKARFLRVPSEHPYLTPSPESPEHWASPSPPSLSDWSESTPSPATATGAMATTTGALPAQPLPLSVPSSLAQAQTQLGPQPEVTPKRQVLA

| Structure (SMILES) | composite z-score [1] | composite z-score [2] | composite z-score [3] | composite z-score [4] | composite z-score [5] | composite z-score [6] | composite z-score [7] | z-score [8] | composite z-score [9] | composite z-score [10] | composite z-score [11] | z-score [12] | z-score [13] | z-score [14] | composite z-score [15] | z-score [16] | composite z-score [17] | composite z-score [18] | composite z-score [19] | composite z-score [20] |
| --- | --- | --- | --- | --- | --- | --- | --- | --- | --- | --- | --- | --- | --- | --- | --- | --- | --- | --- | --- | --- |
| COc1ccc([Si](C)(C)[C@@H]2[C@@H](CCO)O[C@]3(C(=O)N(Cc4ccccc4)c4ccc(N5C(=O)COc6ccccc65)cc43)[C@H]2C)cc1 | -0.169 | 0.217 | -0.0973 | 0.2 | 0.128 | 0.666 | 1.05 | -0.409 (inactive) | 0.17 | -0.0994 | 1.39 | 1.56 (inactive) | 0.504 (inactive) | 9.67 (active) | 1.74 | 2.61 (inactive) | -0.0511 | 1.09 | 0.624 | -0.187 |
| COC(=O)[C@@]1(Cc2ccccc2)[C@H]2c3cc(C(=O)N4CCCC4)n(CCO)c3C[C@H]2CN1C(=O)c1ccccc1 | 1.35 | 2.52 | 0.759 | 0.77 | 1.58 | 1.62 | 1.15 | -0.292 (inactive) | 2.6 | 0.216 | 0.718 | -0.598 (inactive) | 1.45 (inactive) | -1.88 (inactive) | 2.92 | -0.237 (inactive) | 1.35 | 0.815 | 0.946 | 0.986 |
| Cc1ccc(S[C@]2(C(=O)O)CC(=O)N(Cc3ccccc3C(F)(F)F)[C@@H]2c2ccc(CO)cc2)cc1 | 0.405 | -0.138 | -0.172 | -0.338 | -1.11 | -0.343 | 0.508 | -0.383 (inactive) | -0.49 | -0.374 | 0.667 | 0.517 (inactive) | 0.13 (inactive) | 0.124 (inactive) | 1.87 | 0.301 (inactive) | -0.0732 | -1.06 | -1.34 | -0.225 |
| C=CCC(OC(C)=O)[C@@H]1[C@@H](N(Cc2ccc(-c3cccc(C(F)(F)F)c3)o2)C(=O)c2cccc3ccccc23)c2cc(OCCCO)ccc2N1C(=O)c1ccc(-c2ccccc2)cc1 (stereo not given in full) | -0.188 | 0.0536 | -0.12 | -0.212 | -0.628 | 0.0252 | -0.908 | -0.579 (inactive) | 0.123 | 0.0749 | -0.496 | 0.0476 (inactive) | 0.0758 (inactive) | -0.0038 (inactive) | -0.94 | -0.993 (inactive) | -0.0785 | 1.06 | -0.358 | -0.099 |
| CCCNC(=O)[C@@]1(Sc2ccc(C)cc2)CC(=O)N(Cc2ccccc2)[C@@H]1c1ccc(CO)cc1I | 1.33 | -0.0477 | -0.0917 | -0.008 | 0.367 | 0.848 | 1.23 | -1.9 (inactive) | 0.692 | -0.0346 | 0.933 | -1.09 (inactive) | -1.46 (inactive) | 0.605 (inactive) | 0.869 | 0.605 (inactive) | -0.0866 | 0.54 | 0.282 | -0.11 |
| O=C1c2ccccc2[C@](Cc2ccccc2I)(C(=O)NC2CC2)[C@H](c2ccc(CO)cc2)N1Cc1ccccc1Cl | 0.558 | 0.478 | 0.221 | 0.487 | 1.23 | 1.36 | 1.27 | -2.71 (inactive) | 0.496 | -0.105 | 1.36 | 0.07 (inactive) | 0.376 (inactive) | 1.57 (inactive) | 1.91 | -1.02 (inactive) | 0.349 | 1.53 | 0.856 | 0.178 |
| C=C(COC)/C(=C/C[C@@H](OC(=O)c1ccncc1)c1cccc(OCCO)c1)c1cc(C(=O)OC)ccc1OC | -0.278 | 0.525 | -0.0428 | 1.06 | 0.426 | -0.142 | 1.38 | -3.79 (inactive) | -0.0671 | -0.156 | 1.56 | -25.3 (active) | -20.2 (active) | -4.36 (inactive) | 0.512 | 0.625 (inactive) | -0.205 | 1.32 | 0.841 | -0.0022 |
| O=C1NC(=O)C2C1C=CC(C(O)CCc1ccccc1)N2Nc1ccccn1 (stereo not given) | 0.313 | 0.478 | -0.0881 | 0.0386 | 1.07 | 1.19 | 0.83 | -0.338 (inactive) | 0.172 | -0.407 | 0.509 | -0.974 (inactive) | 1.51 (inactive) | -0.312 (inactive) | 1.51 | -0.581 (inactive) | -0.0719 | 0.103 | 0.312 | -0.0659 |
| CC(C)C[C@@H]1NC(=O)[C@@]23C(=O)N[C@@H](Cc4ccccc4)C2[C@H](C)[C@@]2(C)O[C@H]2C3/C=C/C/C=C\CNC(=O)[C@@H]2CCCN2C1=O (stereo not given in full) | -0.566 | 0.0462 | -0.106 | -0.0448 | -0.385 | -0.492 | -0.378 | 2.09 (inactive) | 0.0833 | -0.0994 | -0.653 | 0.0289 (inactive) | -0.151 (inactive) | -0.453 (inactive) | 0.0315 | -0.762 (inactive) | -0.223 | 0.326 | -0.46 | -0.121 |
| CN(C)CCCCNC(=O)[C@H]1C[C@H]2C(=O)N[C@@H](CCCC[N+](C)(C)C)C(=O)N2[C@H]1c1cccc(OCCO)c1 | -0.235 | 1.09 | -0.116 | -0.0012 | -0.606 | 0.417 | 1.26 | 2.9 (inactive) | -0.268 | -0.0994 | 1.53 | -0.359 (inactive) | 0.276 (inactive) | -0.702 (inactive) | 2.05 | 0.305 (inactive) | -0.204 | 1.35 | 0.907 | -0.0733 |
